# Measured values published in paper PMC7862700, “An all-to-all approach to the identification of sequence-specific readers for epigenetic DNA modifications on cytosine”.
# Columns and labels:
# Test in all cases: DAPPL (digital affinity profiling via proximity ligation, sequencing); 10 mM Tris-HCl pH 7.5, 50 mM NaCl, 1 mM DTT, 4% glycerol, room temperature, 30 min; GST-TFs on glutathione beads, 16-mer random dsDNA library, 0.1% formaldehyde crosslink after washing; high values mean tight binding
# Conditions in all cases: protein: recombinant; tags: N-terminal GST; dsDNA, one strand shown
# GABPA = molecular target: T1, GABPA (Homo sapiens, UniProt Q06546 1-454)
# T1 sequence: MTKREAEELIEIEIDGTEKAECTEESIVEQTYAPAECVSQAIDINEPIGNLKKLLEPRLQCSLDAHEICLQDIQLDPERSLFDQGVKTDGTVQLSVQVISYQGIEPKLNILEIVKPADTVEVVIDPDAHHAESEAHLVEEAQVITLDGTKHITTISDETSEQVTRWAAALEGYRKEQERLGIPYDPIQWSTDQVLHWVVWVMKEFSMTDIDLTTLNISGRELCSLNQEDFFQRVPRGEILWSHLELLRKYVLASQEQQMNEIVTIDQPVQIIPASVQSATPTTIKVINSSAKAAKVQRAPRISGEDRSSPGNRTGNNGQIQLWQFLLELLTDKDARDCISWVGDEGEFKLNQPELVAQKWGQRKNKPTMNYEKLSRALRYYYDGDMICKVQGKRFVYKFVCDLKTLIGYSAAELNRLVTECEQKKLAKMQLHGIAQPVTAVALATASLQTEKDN
# Outline: (§1)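 Binding signal is each hexamer's read frequency for a factor divided by its frequency in the tag-only sample. The factors were GST-fused human transcription factors from yeast, captured on glutathione beads, DNA-barcoded and pooled with that sample. Pools were incubated with 200 nmole of a random double-stranded 16-mer DNA library in Tris/NaCl/DTT/glycerol buffer at room temperature for 30 min, then washed, crosslinked with 0.1% formaldehyde, proximity-ligated with BsaI/T4 ligase (1 h, 37 °C), PCR-amplified and sequenced on an Illumina NextSeq500.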
# ELF1 = ELF1 (Homo sapiens, UniProt P32519 1-619)
# Sequence of ELF1 (P32519 whole entry): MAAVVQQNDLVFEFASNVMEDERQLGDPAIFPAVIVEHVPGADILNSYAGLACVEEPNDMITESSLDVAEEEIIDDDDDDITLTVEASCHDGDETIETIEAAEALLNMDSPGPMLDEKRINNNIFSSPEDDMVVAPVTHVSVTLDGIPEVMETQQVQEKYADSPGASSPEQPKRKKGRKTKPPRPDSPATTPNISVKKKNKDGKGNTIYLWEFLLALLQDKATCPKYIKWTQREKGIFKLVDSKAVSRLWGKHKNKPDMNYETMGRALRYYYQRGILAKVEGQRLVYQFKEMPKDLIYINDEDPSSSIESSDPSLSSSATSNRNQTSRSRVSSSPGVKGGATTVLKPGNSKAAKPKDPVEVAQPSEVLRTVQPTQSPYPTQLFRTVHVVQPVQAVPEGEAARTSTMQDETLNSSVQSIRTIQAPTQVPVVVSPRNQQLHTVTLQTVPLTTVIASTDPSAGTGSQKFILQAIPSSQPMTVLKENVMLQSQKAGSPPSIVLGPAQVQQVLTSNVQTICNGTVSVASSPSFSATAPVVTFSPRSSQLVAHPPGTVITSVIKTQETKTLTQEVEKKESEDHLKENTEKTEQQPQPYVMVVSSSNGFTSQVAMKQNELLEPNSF
# Outline: as §1
# EHF = molecular target: T2, EHF (Homo sapiens, UniProt Q9NZC4 1-300)
# T2 sequence: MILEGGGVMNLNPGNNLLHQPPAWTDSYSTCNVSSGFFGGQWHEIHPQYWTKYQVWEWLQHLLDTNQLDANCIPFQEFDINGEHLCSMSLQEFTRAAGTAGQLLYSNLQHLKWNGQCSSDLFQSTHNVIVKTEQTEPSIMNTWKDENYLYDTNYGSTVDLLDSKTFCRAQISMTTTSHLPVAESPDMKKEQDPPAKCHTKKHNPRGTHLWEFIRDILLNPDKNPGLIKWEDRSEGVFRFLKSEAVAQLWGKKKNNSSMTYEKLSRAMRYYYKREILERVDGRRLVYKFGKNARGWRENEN
# Outline: as §1
# SPIB = SPIB (Homo sapiens, UniProt Q01892 1-262)
# Sequence of SPIB (Q01892 whole entry): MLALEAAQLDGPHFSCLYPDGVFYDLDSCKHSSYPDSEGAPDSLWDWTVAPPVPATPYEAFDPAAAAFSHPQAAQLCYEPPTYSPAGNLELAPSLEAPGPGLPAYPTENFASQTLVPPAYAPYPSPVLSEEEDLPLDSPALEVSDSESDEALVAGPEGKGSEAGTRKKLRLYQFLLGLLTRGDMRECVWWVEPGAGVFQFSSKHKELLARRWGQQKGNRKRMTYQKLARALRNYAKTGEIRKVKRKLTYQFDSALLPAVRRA
# Outline: as §1
# ETV5 = ETV5 (Homo sapiens, UniProt P41161 1-510)
# Sequence of ETV5 (P41161 whole entry): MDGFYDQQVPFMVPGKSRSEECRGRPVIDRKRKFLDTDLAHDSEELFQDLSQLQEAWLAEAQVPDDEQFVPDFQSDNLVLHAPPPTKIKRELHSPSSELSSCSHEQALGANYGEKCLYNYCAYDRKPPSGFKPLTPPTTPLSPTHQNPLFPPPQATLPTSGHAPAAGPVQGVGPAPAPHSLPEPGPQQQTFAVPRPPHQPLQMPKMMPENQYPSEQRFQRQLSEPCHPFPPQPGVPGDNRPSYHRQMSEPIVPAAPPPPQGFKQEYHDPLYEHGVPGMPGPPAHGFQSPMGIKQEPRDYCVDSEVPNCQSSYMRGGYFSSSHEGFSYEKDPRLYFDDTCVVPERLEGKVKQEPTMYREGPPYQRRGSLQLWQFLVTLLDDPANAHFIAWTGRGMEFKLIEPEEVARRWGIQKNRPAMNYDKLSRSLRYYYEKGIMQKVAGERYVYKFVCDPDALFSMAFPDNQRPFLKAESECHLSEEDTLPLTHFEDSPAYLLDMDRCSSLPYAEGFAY
# Outline: as §1
# ELF4 = ELF4 (Homo sapiens, UniProt Q99607 1-663)
# Sequence of ELF4 (Q99607 whole entry): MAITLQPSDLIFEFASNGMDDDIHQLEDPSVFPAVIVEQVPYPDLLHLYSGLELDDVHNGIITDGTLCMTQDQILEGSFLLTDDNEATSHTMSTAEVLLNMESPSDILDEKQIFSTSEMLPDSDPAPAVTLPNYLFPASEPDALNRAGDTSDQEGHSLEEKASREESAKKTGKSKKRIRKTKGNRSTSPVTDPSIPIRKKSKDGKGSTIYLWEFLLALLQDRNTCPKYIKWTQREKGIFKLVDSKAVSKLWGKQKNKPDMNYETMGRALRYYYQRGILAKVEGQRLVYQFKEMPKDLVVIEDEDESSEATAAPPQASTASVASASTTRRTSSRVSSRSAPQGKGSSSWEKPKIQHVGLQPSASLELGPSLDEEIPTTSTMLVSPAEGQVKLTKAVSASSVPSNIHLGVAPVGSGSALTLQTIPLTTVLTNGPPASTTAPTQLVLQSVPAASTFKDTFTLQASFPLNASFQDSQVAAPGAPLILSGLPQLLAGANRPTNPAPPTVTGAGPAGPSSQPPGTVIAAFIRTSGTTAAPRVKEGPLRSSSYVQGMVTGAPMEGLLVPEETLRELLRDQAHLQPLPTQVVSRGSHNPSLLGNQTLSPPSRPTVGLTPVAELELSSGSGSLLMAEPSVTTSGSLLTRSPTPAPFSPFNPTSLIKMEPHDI
# Outline: as §1
# ELK4 = molecular target: T3, ELK4 (Homo sapiens, UniProt P28324-2 1-405)
# T3 sequence: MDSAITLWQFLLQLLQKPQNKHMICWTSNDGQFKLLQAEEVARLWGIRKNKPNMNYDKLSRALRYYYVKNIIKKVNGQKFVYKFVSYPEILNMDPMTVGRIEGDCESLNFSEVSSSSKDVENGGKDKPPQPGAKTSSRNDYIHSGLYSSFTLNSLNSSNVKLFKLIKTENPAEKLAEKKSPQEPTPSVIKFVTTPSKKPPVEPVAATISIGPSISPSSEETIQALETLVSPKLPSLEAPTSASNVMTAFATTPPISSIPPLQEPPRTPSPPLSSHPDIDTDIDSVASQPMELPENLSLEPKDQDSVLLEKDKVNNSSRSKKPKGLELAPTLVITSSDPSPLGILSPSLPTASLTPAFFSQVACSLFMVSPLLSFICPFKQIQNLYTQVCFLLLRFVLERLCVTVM
# Outline: as §1
# ETV2 = molecular target: T4, ETV2 (Homo sapiens, UniProt O00321 1-342)
# T4 sequence: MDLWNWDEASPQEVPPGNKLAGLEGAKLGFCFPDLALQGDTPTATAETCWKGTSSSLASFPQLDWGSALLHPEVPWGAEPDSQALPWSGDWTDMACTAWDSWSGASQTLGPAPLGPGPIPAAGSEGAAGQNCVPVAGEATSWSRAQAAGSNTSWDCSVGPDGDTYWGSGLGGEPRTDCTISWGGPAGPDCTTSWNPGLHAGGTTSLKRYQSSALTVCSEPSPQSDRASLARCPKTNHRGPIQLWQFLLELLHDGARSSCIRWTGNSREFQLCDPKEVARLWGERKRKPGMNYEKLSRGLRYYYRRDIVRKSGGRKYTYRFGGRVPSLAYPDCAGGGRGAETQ
# Outline: as §1
# ELF3 = molecular target: T5, ELF3 (Homo sapiens, UniProt P78545 1-371)
# T5 sequence: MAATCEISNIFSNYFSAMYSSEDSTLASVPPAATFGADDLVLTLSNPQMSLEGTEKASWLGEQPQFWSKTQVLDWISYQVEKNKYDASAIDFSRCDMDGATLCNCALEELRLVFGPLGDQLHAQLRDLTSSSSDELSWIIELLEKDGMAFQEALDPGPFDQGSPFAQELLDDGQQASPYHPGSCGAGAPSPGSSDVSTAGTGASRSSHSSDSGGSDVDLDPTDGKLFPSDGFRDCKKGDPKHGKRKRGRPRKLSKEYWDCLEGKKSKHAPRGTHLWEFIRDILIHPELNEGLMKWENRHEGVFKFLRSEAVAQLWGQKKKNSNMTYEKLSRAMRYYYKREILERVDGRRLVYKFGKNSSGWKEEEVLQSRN
# Outline: as §1
# ETV1 = ETV1 (Homo sapiens, UniProt P50549 1-477)
# Sequence of ETV1 (P50549 whole entry): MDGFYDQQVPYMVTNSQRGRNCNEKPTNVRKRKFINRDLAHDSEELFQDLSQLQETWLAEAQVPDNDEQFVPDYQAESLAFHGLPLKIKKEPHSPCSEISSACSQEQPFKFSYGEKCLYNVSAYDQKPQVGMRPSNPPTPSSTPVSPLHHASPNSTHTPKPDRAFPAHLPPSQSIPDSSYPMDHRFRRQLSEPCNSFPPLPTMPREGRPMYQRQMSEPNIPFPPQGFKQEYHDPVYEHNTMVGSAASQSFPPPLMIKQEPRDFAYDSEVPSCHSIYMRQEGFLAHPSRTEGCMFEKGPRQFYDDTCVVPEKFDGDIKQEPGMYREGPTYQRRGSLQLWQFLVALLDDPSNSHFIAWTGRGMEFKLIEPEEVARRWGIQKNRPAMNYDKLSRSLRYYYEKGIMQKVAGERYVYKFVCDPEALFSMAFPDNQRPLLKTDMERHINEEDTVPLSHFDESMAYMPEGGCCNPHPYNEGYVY
# Outline: as §1
# SPDEF = molecular target: T6, SPDEF (Homo sapiens, UniProt O95238 1-335)
# T6 sequence: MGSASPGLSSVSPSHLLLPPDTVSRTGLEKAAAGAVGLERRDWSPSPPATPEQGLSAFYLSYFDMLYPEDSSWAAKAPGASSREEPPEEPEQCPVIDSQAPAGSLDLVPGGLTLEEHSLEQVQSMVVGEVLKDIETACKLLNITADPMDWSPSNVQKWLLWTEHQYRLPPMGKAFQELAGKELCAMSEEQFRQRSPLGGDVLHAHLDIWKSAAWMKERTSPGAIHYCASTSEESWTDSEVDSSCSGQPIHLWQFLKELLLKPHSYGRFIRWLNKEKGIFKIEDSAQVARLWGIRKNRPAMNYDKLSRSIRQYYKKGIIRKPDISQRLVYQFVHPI
# Outline: as §1
# ETV3 = molecular target: T7, ETV3 (Homo sapiens, UniProt P41162-2 1-143)
# T7 sequence: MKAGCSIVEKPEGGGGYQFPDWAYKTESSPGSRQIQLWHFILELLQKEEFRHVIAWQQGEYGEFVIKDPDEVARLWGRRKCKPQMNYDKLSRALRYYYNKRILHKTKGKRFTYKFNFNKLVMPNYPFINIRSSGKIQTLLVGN
# Outline: as §1
# ETV6 = ETV6 (Homo sapiens, UniProt P41212 1-452)
# Sequence of ETV6 (P41212 whole entry): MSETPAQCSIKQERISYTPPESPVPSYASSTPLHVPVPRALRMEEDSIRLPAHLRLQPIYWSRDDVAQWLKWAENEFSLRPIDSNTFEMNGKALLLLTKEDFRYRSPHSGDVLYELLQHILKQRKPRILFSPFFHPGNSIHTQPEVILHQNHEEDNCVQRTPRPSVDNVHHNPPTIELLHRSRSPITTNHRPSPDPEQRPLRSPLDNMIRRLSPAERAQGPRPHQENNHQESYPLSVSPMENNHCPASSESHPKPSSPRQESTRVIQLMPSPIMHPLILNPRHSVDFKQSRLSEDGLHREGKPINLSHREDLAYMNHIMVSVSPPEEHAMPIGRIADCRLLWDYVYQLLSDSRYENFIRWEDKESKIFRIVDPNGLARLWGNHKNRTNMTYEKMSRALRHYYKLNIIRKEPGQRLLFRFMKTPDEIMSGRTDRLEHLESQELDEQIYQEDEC
# Outline: as §1
# ELK1 = molecular target: T8, ELK1 (Homo sapiens, UniProt P19419 1-428)
# T8 sequence: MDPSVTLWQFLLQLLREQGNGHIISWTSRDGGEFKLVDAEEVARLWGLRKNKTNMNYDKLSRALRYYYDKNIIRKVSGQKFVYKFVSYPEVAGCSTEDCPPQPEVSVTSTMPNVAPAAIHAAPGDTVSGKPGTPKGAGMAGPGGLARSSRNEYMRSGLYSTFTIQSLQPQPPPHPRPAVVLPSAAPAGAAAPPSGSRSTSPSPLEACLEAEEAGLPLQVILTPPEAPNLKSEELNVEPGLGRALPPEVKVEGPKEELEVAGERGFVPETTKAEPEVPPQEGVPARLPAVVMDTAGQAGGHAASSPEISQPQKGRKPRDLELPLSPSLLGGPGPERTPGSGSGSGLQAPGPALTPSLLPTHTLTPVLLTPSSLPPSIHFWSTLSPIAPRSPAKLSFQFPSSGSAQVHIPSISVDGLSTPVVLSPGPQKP
# Outline: as §1
# ERF = molecular target: T9, ERF (Homo sapiens, UniProt P50548 1-548)
# T9 sequence: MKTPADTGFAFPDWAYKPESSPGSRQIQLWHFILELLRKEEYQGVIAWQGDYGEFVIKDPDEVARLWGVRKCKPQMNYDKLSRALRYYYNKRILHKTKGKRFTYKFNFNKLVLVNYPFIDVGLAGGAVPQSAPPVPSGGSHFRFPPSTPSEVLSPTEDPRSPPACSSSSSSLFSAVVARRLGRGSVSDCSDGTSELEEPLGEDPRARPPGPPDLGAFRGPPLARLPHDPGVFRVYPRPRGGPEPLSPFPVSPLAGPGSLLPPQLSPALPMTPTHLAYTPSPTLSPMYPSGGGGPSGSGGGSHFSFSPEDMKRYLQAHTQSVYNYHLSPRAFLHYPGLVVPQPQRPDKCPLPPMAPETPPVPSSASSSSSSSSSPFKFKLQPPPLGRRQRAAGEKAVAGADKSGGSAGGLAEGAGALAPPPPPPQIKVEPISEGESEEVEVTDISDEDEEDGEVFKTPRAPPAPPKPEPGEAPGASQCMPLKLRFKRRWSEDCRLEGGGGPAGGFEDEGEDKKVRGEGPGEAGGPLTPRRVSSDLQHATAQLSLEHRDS
# Outline: as §1
Sequence,binding signal (GABPA),binding signal (ELF1),binding signal (EHF),binding signal (SPIB),binding signal (ETV5),binding signal (ELF4),binding signal (ELK4),binding signal (ETV2),binding signal (ELF3),binding signal (ETV1),binding signal (SPDEF),binding signal (ETV3),binding signal (ETV6),binding signal (ELK1),binding signal (ERF)
ACGCGG,"1.01 fold enrichment (6-mer frequency, TF over GST control)","1.03 fold enrichment (6-mer frequency, TF over GST control)","1.04 fold enrichment (6-mer frequency, TF over GST control)","1.04 fold enrichment (6-mer frequency, TF over GST control)","1.02 fold enrichment (6-mer frequency, TF over GST control)","1 fold enrichment (6-mer frequency, TF over GST control)","1.03 fold enrichment (6-mer frequency, TF over GST control)","1.18 fold enrichment (6-mer frequency, TF over GST control)","1.07 fold enrichment (6-mer frequency, TF over GST control)","1.02 fold enrichment (6-mer frequency, TF over GST control)","1.08 fold enrichment (6-mer frequency, TF over GST control)","1.02 fold enrichment (6-mer frequency, TF over GST control)","1.07 fold enrichment (6-mer frequency, TF over GST control)",–,–
ACGGTA,–,"1.01 fold enrichment (6-mer frequency, TF over GST control)",–,–,"1.04 fold enrichment (6-mer frequency, TF over GST control)",–,"1.02 fold enrichment (6-mer frequency, TF over GST control)","1.03 fold enrichment (6-mer frequency, TF over GST control)",–,"1.01 fold enrichment (6-mer frequency, TF over GST control)","1.05 fold enrichment (6-mer frequency, TF over GST control)",–,–,"1.03 fold enrichment (6-mer frequency, TF over GST control)","1.09 fold enrichment (6-mer frequency, TF over GST control)"
